Values without a mark were called inactive. Inconclusive results are not listed. Where a call stands in place of a potency, no number is given. The source made the active and inactive calls. Unless noted, the call rests on the fitted dose curve; in most records, active means well fitted curve in the direction sought with a large enough effect in the repeat runs; inconclusive means weak or mixed curves; inactive means no such curve, though single readings can be large; an effect the other way counts as inactive or inconclusive.
Tested on: not listed separately
Assay: qHTS assay to identify small molecule agonists of the androgen receptor (AR) signaling pathway in the presence of an antagonist - cell viability counter screen (AID 1259379); further: nearly all actives have a fitted effect of over 25% in size; further: potency means the concentration at half of the fitted maximal effect;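 on activity change, negative = cytotoxicity: MDA-kb2 human breast cancer cells carrying an MMTV luciferase reporter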
Conditions: MDA-kb2 viability, CellTiter-Fluor, 16 h; series mostly up to 92.4 µM
Method in brief: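 Cytotoxicity counter-screen run in the same wells as the nilutamide-challenged (3.0 µM final) AR agonist assay in MDA-kb2 cells. Compounds tested at 15 concentrations for 16 h, 37 °C without CO2; CellTiter-Fluor fluorescence read.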

Q: Which Potency does the source give for `CC(=O)OC1CCCCC1` here?
A: The Potency was “inactive”.

Q: With `c1ccc(Sc2ccccc2)cc1` as the molecule, how does the Potency read?
A: The Potency was “inactive”.

Q: Which Potency does the source give for `Cc1ccc(CCn2c3c(c4cc(Cl)ccc42)CN(C)CC3)cn1` here?
A: Its Potency is “inactive”.

Q: With `CCc1cccc(C)c1` as the molecule, how does the Potency read?
A: Its Potency is “inactive”.

Q: For `O=C(O)Cc1ccc(OCCNC[C@H](O)c2ccccc2)cc1`, which Potency is on record?
A: The Potency was “inactive”.

Q: With `CCC(C)C(=O)OC` (configuration not stated) as the molecule, how does the Potency read?
A: The Potency was “inactive”.

Q: Which Potency does the source give for `CCN(CC)c1cccc(C)c1` here?
A: The Potency was “inactive”.

Q: For `CCCCCCCC(=O)OCC`, which Potency is on record?
A: Its Potency is “inactive”.

Q: For `OCCCc1cccnc1`, which Potency is on record?
A: Its Potency is “inactive”.

Q: For `CCCCCCCCCCCCCC[n+]1ccccc1`, which Potency is on record?
A: The Potency was 3.06 µM (active).

Q: Which Potency does the source give for `Cc1cc(C)c(C=O)c(C)c1` here?
A: Its Potency is “inactive”.

Q: With `COc1cccc(CCc2ccccc2OCC(CN(C)C)OC(=O)CCC(=O)O)c1` (configuration not stated) as the molecule, how does the Potency read?
A: Its Potency is “inactive”.

Tested on: not listed separately
Assay: qHTS assay to identify small molecule agonists of the estrogen receptor beta (ER-beta) signaling pathway - cell viability counter screen (AID 1259380); further: nearly all actives have a fitted effect of over 30% in size; further: potency means the concentration at half of the fitted maximal effect
Conditions: ER-beta-bla HEK293T viability, CellTiter-Glo luminescence, 16 h; series mostly up to 92.4 µM
Method in brief: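 Cell viability counter screen: CellTiter-Glo luminescence (30 min, room temperature) measured in the same wells as the beta-lactamase readout, after 16 hr compound exposure at 37C of ER-beta-bla HEK293T cells in 2% charcoal-stripped FBS medium.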

Q: For `CCOC(=O)[C@@](C)(N)Cc1ccc(O)c(O)c1`, which Potency is on record?
A: Its Potency is “inactive”.

Q: With `CCC(=O)CC(C)CC` (configuration not stated) as the molecule, how does the activity change, negative = cytotoxicity read?
A: The activity change, negative = cytotoxicity was 3.56% [at 0.349 µM].

Q: Which Potency does the source give for `CCCCCCCCC(C)=O` here?
A: Its Potency is “inactive”.

Q: For `CCCCCCCCCCc1ccccc1`, which Potency is on record?
A: Its Potency is “inactive”.

Q: Which Potency does the source give for `Nc1cc(Cl)c([N+](=O)[O-])cc1O` here?
A: Its Potency is “inactive”.

Q: For `C/C=C/C(=O)Oc1c(CCCCCC(C)C)cc([N+](=O)[O-])cc1[N+](=O)[O-]`, which Potency is on record?
A: The Potency was 30.6 µM (active).

Q: Which Potency does the source give for `COC(=O)C1=C(C)NC(C)=C(C(=O)OCCCN2CCC(c3ccccc3)(c3ccccc3)CC2)C1c1cccc([N+](=O)[O-])c1` (configuration not stated) here?
A: Its Potency is 23.7 µM (active).

Q: With `CC(COC(=O)c1ccccc1)OC(=O)c1ccccc1` (configuration not stated) as the molecule, how does the Potency read?
A: Its Potency is “inactive”.

Q: For `C(=C/c1ccccc1)/c1ccccc1`, which Potency is on record?
A: The Potency was “inactive”.

Q: Which Potency does the source give for `c1cc[nH]c1` here?
A: Its Potency is “inactive”.

Q: With `CCCCCCCCCCCCN(CCO)CCO` as the molecule, how does the Potency read?
A: Its Potency is 60.9 µM (active).

Q: For `Clc1nc2ccccc2s1`, which Potency is on record?
A: The Potency was “inactive”.

Q: With `OCCC(O)CO` (configuration not stated) as the molecule, how does the Potency read?
A: The Potency was “inactive”.

Q: Which Potency does the source give for `NCCCCCCNCCCCCCN` here?
A: The Potency was “inactive”.

Q: With `O=C1NCCN1CCN1CCC(c2cn(-c3ccc(F)cc3)c3ccc(Cl)cc23)CC1` as the molecule, how does the Potency read?
A: The Potency was 13.3 µM (active).

Q: With `Cc1c(C(=O)O)cccc1[N+](=O)[O-]` as the molecule, how does the Potency read?
A: Its Potency is “inactive”.

Q: Which Potency does the source give for `O=C(O)c1cccc(Cl)n1` here?
A: The Potency was “inactive”.

Q: For `CCCCCCCCCCCCCCCC`, which Potency is on record?
A: The Potency was “inactive”.

Q: Which Potency does the source give for `CC=O` here?
A: The Potency was 57 µM (active).

Q: For `CCO[Si](C)(C)OCC`, which Potency is on record?
A: The Potency was “inactive”.

Q: For `O=C=NCc1cccc(CN=C=O)c1`, which activity change, negative = cytotoxicity is on record?
A: The activity change, negative = cytotoxicity was 2.31% [at 19 µM].

Q: For `NC(=O)c1nc(-c2cccc(-c3cc(F)ccc3OCC(F)(F)C(F)(F)F)c2)n[nH]1`, which Potency is on record?
A: Its Potency is 61.1 µM (active).

Q: Which Potency does the source give for `CO[Si](CCC1CCC2OC2C1)(OC)OC` (configuration not stated) here?
A: The Potency was “inactive”.

Q: With `ClC/C=C\CCl` as the molecule, how does the Potency read?
A: Its Potency is “inactive”.

Q: For `CC(=O)OC1CCCCC1`, which Potency is on record?
A: The Potency was “inactive”.

Q: With `c1ccc(Sc2ccccc2)cc1` as the molecule, how does the Potency read?
A: The Potency was “inactive”.

Q: With `Cc1ccc(CCn2c3c(c4cc(Cl)ccc42)CN(C)CC3)cn1` as the molecule, how does the Potency read?
A: The Potency was 26.6 µM (active).

Q: Which Potency does the source give for `CCc1cccc(C)c1` here?
A: Its Potency is “inactive”.

Q: With `O=C(O)Cc1ccc(OCCNC[C@H](O)c2ccccc2)cc1` as the molecule, how does the Potency read?
A: Its Potency is “inactive”.

Q: For `CCC(C)C(=O)OC` (configuration not stated), which Potency is on record?
A: Its Potency is “inactive”.

Q: Which Potency does the source give for `CCN(CC)c1cccc(C)c1` here?
A: The Potency was “inactive”.

Q: With `CCCCCCCC(=O)OCC` as the molecule, how does the Potency read?
A: The Potency was “inactive”.

Q: For `OCCCc1cccnc1`, which Potency is on record?
A: Its Potency is “inactive”.

Q: With `CCCCCCCCCCCCCC[n+]1ccccc1` as the molecule, how does the Potency read?
A: Its Potency is 30.6 µM (active).

Q: With `Cc1cc(C)c(C=O)c(C)c1` as the molecule, how does the Potency read?
A: Its Potency is “inactive”.

Q: With `COc1cccc(CCc2ccccc2OCC(CN(C)C)OC(=O)CCC(=O)O)c1` (configuration not stated) as the molecule, how does the Potency read?
A: The Potency was 23.7 µM (active).

Target: Androgen receptor (Homo sapiens) (UniProt P10275)
Sequence (P10275 whole entry, looked up): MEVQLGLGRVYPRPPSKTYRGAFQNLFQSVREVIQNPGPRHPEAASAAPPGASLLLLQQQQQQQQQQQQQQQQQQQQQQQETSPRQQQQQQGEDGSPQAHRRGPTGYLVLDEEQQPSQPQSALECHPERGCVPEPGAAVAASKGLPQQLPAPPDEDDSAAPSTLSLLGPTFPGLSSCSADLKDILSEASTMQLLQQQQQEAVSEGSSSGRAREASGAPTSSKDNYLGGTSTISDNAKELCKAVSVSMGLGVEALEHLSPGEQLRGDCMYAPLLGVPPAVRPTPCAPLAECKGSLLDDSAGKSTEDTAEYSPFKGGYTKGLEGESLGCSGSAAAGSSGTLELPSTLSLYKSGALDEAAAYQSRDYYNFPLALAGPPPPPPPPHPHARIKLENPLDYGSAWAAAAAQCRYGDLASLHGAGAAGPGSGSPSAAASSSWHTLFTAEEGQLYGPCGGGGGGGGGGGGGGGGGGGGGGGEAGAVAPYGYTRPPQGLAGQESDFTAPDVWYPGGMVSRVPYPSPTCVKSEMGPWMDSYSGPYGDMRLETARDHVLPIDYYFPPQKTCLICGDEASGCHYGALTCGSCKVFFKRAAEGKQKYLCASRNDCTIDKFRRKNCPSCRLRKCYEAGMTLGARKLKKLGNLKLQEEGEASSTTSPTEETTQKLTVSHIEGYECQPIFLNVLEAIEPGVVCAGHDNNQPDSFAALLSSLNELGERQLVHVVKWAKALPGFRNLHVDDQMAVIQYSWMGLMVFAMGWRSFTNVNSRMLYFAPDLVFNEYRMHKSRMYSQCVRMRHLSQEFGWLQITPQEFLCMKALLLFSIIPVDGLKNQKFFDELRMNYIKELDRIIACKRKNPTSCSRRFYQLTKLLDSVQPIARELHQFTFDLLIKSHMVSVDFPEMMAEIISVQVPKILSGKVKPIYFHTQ
Assay: qHTS assay to identify small molecule agonists of the androgen receptor (AR) signaling pathway in the presence of an antagonist (AID 1259381; calls by dose curve; further: nearly all actives have a fitted effect of over 15% in size)
Conditions: MDA-kb2 MMTV-luciferase, AR agonist + nilutamide, 16 h; series mostly up to 92.4 µM
Method in brief: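 Agonist-mode confirmation run against 3.0 uM final nilutamide: compounds titrated at 15 concentrations onto MDA-kb2 MMTV-luciferase reporter cells. Luminescence measured with ONE-Glo following 16 hr incubation, 37C, 0% CO2.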

Q: For `COC(=O)C1=C(C)NC(C)=C(C(=O)OCCCN2CCC(c3ccccc3)(c3ccccc3)CC2)C1c1cccc([N+](=O)[O-])c1` (configuration not stated), which Potency is on record?
A: The Potency was “inactive”.

Q: For `O=C1NCCN1CCN1CCC(c2cn(-c3ccc(F)cc3)c3ccc(Cl)cc23)CC1`, which Potency is on record?
A: The Potency was “inactive”.

Q: Which Potency does the source give for `Cc1c(C(=O)O)cccc1[N+](=O)[O-]` here?
A: Its Potency is “inactive”.

Q: For `NC(=O)c1nc(-c2cccc(-c3cc(F)ccc3OCC(F)(F)C(F)(F)F)c2)n[nH]1`, which Potency is on record?
A: Its Potency is “inactive”.

Q: With `c1ccc(Sc2ccccc2)cc1` as the molecule, how does the Potency read?
A: Its Potency is “inactive”.

Q: Which Potency does the source give for `CCCCCCCC(=O)OCC` here?
A: Its Potency is “inactive”.

Tested on: not listed separately
Assay: qHTS assay to identify small molecule antagonists of the estrogen receptor beta (ER-beta) signaling pathway - cell viability counter screen (AID 1259382); further: nearly all actives have a fitted effect of over 55% in size; further: potency means the concentration at half of the fitted maximal effect;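 on activity change, negative = cytotoxicity: HEK293T cells carrying ER-beta-UAS-bla reporter stimulated with estradiol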
Conditions: ER-beta-UAS-bla HEK293T viability, CellTiter-Glo luminescence, 16 h; series mostly up to 92.4 µM
Method in brief: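 Cytotoxicity was measured in the same wells by CellTiter-Glo luminescence after 30 min at room temperature. Cells were ER-beta-bla HEK293T in charcoal-stripped serum, given compound together with 1 nM E2 and incubated 16 h at 37C.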

Q: With `CCOC(=O)[C@@](C)(N)Cc1ccc(O)c(O)c1` as the molecule, how does the Potency read?
A: Its Potency is “inactive”.

Q: For `CCC(=O)CC(C)CC` (configuration not stated), which activity change, negative = cytotoxicity is on record?
A: Its activity change, negative = cytotoxicity is 9.77% [at 0.349 µM].

Q: With `CCCCCCCCC(C)=O` as the molecule, how does the Potency read?
A: Its Potency is “inactive”.

Q: For `CCCCCCCCCCc1ccccc1`, which Potency is on record?
A: Its Potency is “inactive”.

Q: For `Nc1cc(Cl)c([N+](=O)[O-])cc1O`, which Potency is on record?
A: The Potency was “inactive”.

Q: With `C/C=C/C(=O)Oc1c(CCCCCC(C)C)cc([N+](=O)[O-])cc1[N+](=O)[O-]` as the molecule, how does the Potency read?
A: The Potency was 48.6 µM (active).

Q: For `COC(=O)C1=C(C)NC(C)=C(C(=O)OCCCN2CCC(c3ccccc3)(c3ccccc3)CC2)C1c1cccc([N+](=O)[O-])c1` (configuration not stated), which Potency is on record?
A: Its Potency is 23.7 µM (active).

Q: With `CC(COC(=O)c1ccccc1)OC(=O)c1ccccc1` (configuration not stated) as the molecule, how does the Potency read?
A: The Potency was “inactive”.

Q: Which Potency does the source give for `C(=C/c1ccccc1)/c1ccccc1` here?
A: Its Potency is “inactive”.

Q: For `c1cc[nH]c1`, which Potency is on record?
A: Its Potency is “inactive”.

Q: With `CCCCCCCCCCCCN(CCO)CCO` as the molecule, how does the Potency read?
A: The Potency was 60.9 µM (active).

Q: With `Clc1nc2ccccc2s1` as the molecule, how does the Potency read?
A: Its Potency is “inactive”.

Q: With `OCCC(O)CO` (configuration not stated) as the molecule, how does the Potency read?
A: Its Potency is “inactive”.

Q: With `NCCCCCCNCCCCCCN` as the molecule, how does the Potency read?
A: The Potency was “inactive”.

Q: Which Potency does the source give for `Cc1c(C(=O)O)cccc1[N+](=O)[O-]` here?
A: Its Potency is “inactive”.

Q: Which Potency does the source give for `O=C(O)c1cccc(Cl)n1` here?
A: The Potency was “inactive”.

Q: With `CCCCCCCCCCCCCCCC` as the molecule, how does the Potency read?
A: The Potency was “inactive”.

Q: With `CC=O` as the molecule, how does the Potency read?
A: Its Potency is 57 µM (active).

Q: Which Potency does the source give for `CCO[Si](C)(C)OCC` here?
A: Its Potency is “inactive”.

Q: For `O=C=NCc1cccc(CN=C=O)c1`, which activity change, negative = cytotoxicity is on record?
A: Its activity change, negative = cytotoxicity is 13% [at 19 µM].

Q: For `CO[Si](CCC1CCC2OC2C1)(OC)OC` (configuration not stated), which Potency is on record?
A: Its Potency is “inactive”.

Q: Which Potency does the source give for `ClC/C=C\CCl` here?
A: Its Potency is “inactive”.

Q: For `CC(=O)OC1CCCCC1`, which Potency is on record?
A: Its Potency is “inactive”.

Q: For `c1ccc(Sc2ccccc2)cc1`, which Potency is on record?
A: Its Potency is “inactive”.

Q: With `Cc1ccc(CCn2c3c(c4cc(Cl)ccc42)CN(C)CC3)cn1` as the molecule, how does the Potency read?
A: The Potency was 26.6 µM (active).

Q: Which Potency does the source give for `CCc1cccc(C)c1` here?
A: Its Potency is “inactive”.

Q: Which Potency does the source give for `O=C(O)Cc1ccc(OCCNC[C@H](O)c2ccccc2)cc1` here?
A: Its Potency is “inactive”.

Q: With `CCC(C)C(=O)OC` (configuration not stated) as the molecule, how does the Potency read?
A: The Potency was “inactive”.

Q: For `CCN(CC)c1cccc(C)c1`, which Potency is on record?
A: The Potency was “inactive”.

Q: Which Potency does the source give for `OCCCc1cccnc1` here?
A: Its Potency is “inactive”.

Q: Which Potency does the source give for `CCCCCCCCCCCCCC[n+]1ccccc1` here?
A: Its Potency is 61.1 µM (active).

Q: Which Potency does the source give for `Cc1cc(C)c(C=O)c(C)c1` here?
A: Its Potency is “inactive”.

Q: With `COc1cccc(CCc2ccccc2OCC(CN(C)C)OC(=O)CCC(=O)O)c1` (configuration not stated) as the molecule, how does the Potency read?
A: The Potency was 21.1 µM (active).

— PubChem BioAssay (Tox21)
